Records with an inconclusive call do not appear. The source made the active and inactive calls. Unless noted, calls follow the shape of the dose curve; as a rule, active = well fitted curve in the direction sought with a large enough effect in the repeat runs; inconclusive = weak or mixed curves; inactive = no such curve, though single readings can be large; an effect the other way counts as inactive or inconclusive.
Experiments:
[1] = molecular target: Retinoic acid receptor RXR-alpha (Homo sapiens) (UniProt P19793); assay: qHTS assay to identify small molecule agonists of the RXR signaling pathway (AID 1159527; calls by dose curve; also: nearly all actives have a fitted effect of over 35% in size)
Summary of the method: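 Compounds in DMSO were added to RXR-alpha-UAS-bla HEK 293T cells kept in 2% charcoal-stripped serum, and incubated 16 hr at 37 C with 5% CO2. Reporter signal came from a 2 hr B/G FRET substrate step.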

[2] = qHTS assay to identify small molecule agonists of the RXR signaling pathway - cell viability counter screen (AID 1159529);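 also: HEK 293T cells carrying an RXR-alpha UAS beta-lactamase reporter; series mostly up to about 77 µM; nearly all actives have a fitted effect of over 50% in size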
Summary of the method: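 Counter screen: CellTiter-Glo luminescence. Cells: RXR-alpha-UAS-bla HEK 293T. Medium: 2% charcoal-stripped FBS. Treatment: 16 h, 37 C. Reagent incubation: 30 min, RT.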

[3] = qHTS assay to identify small molecule antagonists of the retinoid acid receptor (RAR) signaling pathway - cell viability counter screen (AID 1159551); also: nearly all actives have a fitted effect of over 35% in size
Summary of the method: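 Cytotoxicity counter screen in C3RL4 cells: 6 h compound exposure with 1 uM retinol (final), viability from cellular ATP by luminescence.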

[4] = qHTS assay to identify small molecule agonists of the retinoic acid receptor (RAR) signaling pathway (AID 1159553)
Summary of the method: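 Agonist activity was scored in C3RL4 cells bearing a retinoic acid response element luciferase construct. Cells were treated with compounds for 6 hr at 37 C, and luciferase signal was measured as luminescence.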

[5] = qHTS assay to identify small molecule antagonists of the estrogen related receptor (ERR) signaling pathway from Tox21 library - cell viability counter screen (AID 1224834); also: nearly all actives have a fitted effect of over 30% in size
Summary of the method: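 Cytotoxicity of test substances is gauged in the same ERR cells used for the antagonist screen, after 17.5 h of compound treatment at 37 C, by CellTiter-Fluor fluorescence measured after 30 min.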

[6] = molecular target: Luciferin 4-monooxygenase (Photinus pyralis) (UniProt P08659); assay: qHTS assay to identify small molecule inhibitors of firefly luciferase (AID 1224835); also: series mostly up to about 120 µM; nearly all actives have a fitted effect of over 25% in size
Summary of the method: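 Quantitative HTS format; KM concentrations of both substrates. Purified P. pyralis FLuc activity quantified from luminescence images.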

[7] = qHTS assay to identify small molecule agonists of the constitutive androstane receptor (CAR) signaling pathway - cell viability counter screen (AID 1224836); also: series mostly up to about 92 µM; nearly all actives have a fitted effect of over 45% in size
Summary of the method: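 Double-stable HepG2 hepatoma cells (hCAR plus CYP2B6-2.2kb) are treated for 23 h at 37 C with test compounds in 15-point concentration series. PK11195 at 0.75 uM final is co-added. Cell viability is quantified by CellTiter-Fluor.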

[8] = qHTS assay to identify small molecule antagonists of the constitutive androstane receptor (CAR) signaling pathway - cell viability counter screen (AID 1224837); also: series mostly up to about 92 µM; nearly all actives have a fitted effect of over 45% in size
Summary of the method: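 Multiplexed cytotoxicity read-out for the CAR antagonist screen: double-stable HepG2-CYP2B6-hCAR cells co-treated with 50 nM CITCO (final) and compound over 15 concentrations, incubated 23 hr, then assessed by CellTiter-Fluor fluorescence.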

[9] = molecular target: Nuclear receptor subfamily 1 group I member 3 (Homo sapiens) (UniProt Q14994); assay: qHTS assay to identify small molecule antagonists of the constitutive androstane receptor (CAR) signaling pathway (AID 1224838); also: nearly all actives have a fitted effect of over 40% in size
Summary of the method: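 Compounds were titrated across 15 concentrations onto HepG2 cells double-stably expressing hCAR and a CYP2B6-2.2kb reporter, together with 50 nM CITCO (final). After 24 h at 37 C, luciferase activity was measured by luminescence.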

[10] = molecular target: Nuclear receptor subfamily 1 group I member 3 (Homo sapiens) (UniProt Q14994); assay: qHTS assay to identify small molecule agonists of the constitutive androstane receptor (CAR) signaling pathway (AID 1224839);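 also: HepG2 cells stably carrying human CAR and a CYP2B6 luciferase reporter; series mostly up to about 92 µM; nearly all actives have a fitted effect of over 15% in size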
Summary of the method: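 Readout: firefly luciferase luminescence via ONE-Glo. System: HepG2 double-stable for hCAR and CYP2B6-2.2kb. Conditions: 15-point compound titration, PK11195 at 0.75 uM final, 24 h incubation.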

[11] = qHTS assay to identify small molecule antagonists of the estrogen related receptor signaling pathway with the pleiotropic PPARgamma coactivator (PGC) from Tox21 10K library - cell viability counter screen (AID 1224840; active = well fitted cell-killing curve with a large enough effect in the repeat runs, not every such curve was filed as active; also: nearly all actives have a fitted effect of over 40% in size)
Summary of the method: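 Step one, plate 2,000 PGC/ERR cells per well; step two, incubate 6 h at 37 C/5% CO2; step three, pin-transfer compounds; step four, incubate 17.5 h; step five, add CellTiter-Fluor and read fluorescence after 30 min.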

[12] = qHTS assay to identify small molecule antagonists of the estrogen related receptor signaling pathway with the pleiotropic PPARgamma coactivator (PGC) from Tox21 10K library (AID 1224841; call rule not given here; also: series mostly up to about 92 µM; actives are mostly falling curves and most rising ones were filed inactive; nearly all actives have a fitted effect of over 50% in size)
Summary of the method: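 Antagonism in this quantitative HTS is taken from loss of luciferase signal in PGC/ERR cells. Cells (2,000/well) are treated with compounds in DMSO after a 6 h settling period and read by One-Glo luminescence after 18 h.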

[13] = qHTS assay to identify small molecule agonists of the estrogen related receptor signaling pathway with the pleiotropic PPARgamma coactivator (PGC) from Tox21 10K library (AID 1224842); also: nearly all actives have a fitted effect of over 15% in size
Summary of the method: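 PGC/ERR reporter cells (NTP line) were seeded 2,000 per well, rested 6 h at 37 C/5% CO2, then pin-dosed with compounds in DMSO for 18 h at 37 C; luciferase read by One-Glo luminescence after 30 min at room temperature.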

[14] = molecular target: Thyrotropin receptor (Homo sapiens) (UniProt P16473); assay: qHTS assay to identify small molecule agonists of the thyroid stimulating hormone receptor (TSHR) signaling pathway (AID 1224843; calls by dose curve; also: nearly all actives have a fitted effect of over 45% in size)
Summary of the method: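 TSHR-expressing HEK293 cells (800 per well) were exposed to compounds for 30 min at room temperature. cAMP was then detected by HTRF competition with cAMP-d2 and anti-cAMP cryptate, read after 1 h at room temperature. Fifteen concentrations, triplicate.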

[15] = qHTS assay to identify small molecule antagonists of the retinoic acid receptor (RAR) signaling pathway (AID 1159552; also: nearly all actives have a fitted effect of over 50% in size)
Summary of the method: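 Antagonism of retinol-induced RARE reporter activity was measured in C3RL4 cells. Exposure to compounds and 1 uM final retinol lasted 6 hr at 37 C, with luminescence as endpoint.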

[16] = qHTS assay to identify small molecule antagonists of the estrogen related receptor (ERR) signaling pathway - cell viability counter screen (AID 1224818);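 also: series mostly up to about 46 µM; viability measured after 17.5 h of compound exposure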
Summary of the method: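 Cells carrying the ERR pathway reporter were seeded and incubated for 6 hours before compound addition. After a 17.5-hour exposure at 37 C, live-cell protease activity was measured by CellTiter-Fluor fluorescence following 30 minutes of incubation.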

[17] = qHTS assay to identify small molecule antagonists of the estrogen related receptor signaling pathway with the pleiotropic PPARgamma coactivator (PGC) cell viability counter screen (AID 1224822;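 also: series mostly up to about 46 µM; viability read after 17.5 h compound exposure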)
Summary of the method: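 Seed PGC/ERR cells (2,000/well); incubate 6 h at 37 C/5% CO2; pin-transfer compounds in DMSO; incubate 17.5 h at 37 C; add CellTiter-Fluor; after 30 min read fluorescence.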
% is scaled to controls: 0 for no effect and ±100 for the full control effect.

Sequence of Thyrotropin receptor (Homo sapiens) (P16473 whole entry, looked up): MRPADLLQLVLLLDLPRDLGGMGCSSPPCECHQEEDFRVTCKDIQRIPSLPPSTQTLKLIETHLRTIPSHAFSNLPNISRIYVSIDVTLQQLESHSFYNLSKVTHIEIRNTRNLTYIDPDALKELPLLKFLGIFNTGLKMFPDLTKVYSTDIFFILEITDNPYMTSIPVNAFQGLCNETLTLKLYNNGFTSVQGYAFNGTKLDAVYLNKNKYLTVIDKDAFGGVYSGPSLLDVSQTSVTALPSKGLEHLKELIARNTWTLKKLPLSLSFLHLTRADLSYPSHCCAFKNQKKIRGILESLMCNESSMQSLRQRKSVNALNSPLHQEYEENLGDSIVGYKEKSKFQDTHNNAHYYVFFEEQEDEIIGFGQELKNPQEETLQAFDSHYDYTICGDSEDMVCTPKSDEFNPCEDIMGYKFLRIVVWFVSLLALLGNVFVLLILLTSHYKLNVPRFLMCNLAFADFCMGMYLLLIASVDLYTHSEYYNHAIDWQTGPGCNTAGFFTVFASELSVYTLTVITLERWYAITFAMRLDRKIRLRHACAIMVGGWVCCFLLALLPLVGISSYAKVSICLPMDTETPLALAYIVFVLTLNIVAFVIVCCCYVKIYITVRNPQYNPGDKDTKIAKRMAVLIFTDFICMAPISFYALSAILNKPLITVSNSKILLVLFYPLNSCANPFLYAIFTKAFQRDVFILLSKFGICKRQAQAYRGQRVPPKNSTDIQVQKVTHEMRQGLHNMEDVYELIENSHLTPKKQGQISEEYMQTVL
Sequence of Retinoic acid receptor RXR-alpha (Homo sapiens) (P19793 whole entry, looked up): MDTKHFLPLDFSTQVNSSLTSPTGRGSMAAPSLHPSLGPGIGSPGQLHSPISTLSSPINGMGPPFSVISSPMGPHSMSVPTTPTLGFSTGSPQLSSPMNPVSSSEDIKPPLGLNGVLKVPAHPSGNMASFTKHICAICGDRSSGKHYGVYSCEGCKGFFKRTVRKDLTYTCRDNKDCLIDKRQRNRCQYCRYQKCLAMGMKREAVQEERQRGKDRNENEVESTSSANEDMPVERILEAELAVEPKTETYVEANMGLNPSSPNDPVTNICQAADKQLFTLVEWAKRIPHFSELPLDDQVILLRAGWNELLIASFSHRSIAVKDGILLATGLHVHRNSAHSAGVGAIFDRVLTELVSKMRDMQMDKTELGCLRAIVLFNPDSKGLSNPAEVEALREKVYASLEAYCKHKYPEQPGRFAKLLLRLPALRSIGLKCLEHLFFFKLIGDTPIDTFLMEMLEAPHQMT
Sequence of Nuclear receptor subfamily 1 group I member 3 (Homo sapiens) (Q14994 whole entry, looked up): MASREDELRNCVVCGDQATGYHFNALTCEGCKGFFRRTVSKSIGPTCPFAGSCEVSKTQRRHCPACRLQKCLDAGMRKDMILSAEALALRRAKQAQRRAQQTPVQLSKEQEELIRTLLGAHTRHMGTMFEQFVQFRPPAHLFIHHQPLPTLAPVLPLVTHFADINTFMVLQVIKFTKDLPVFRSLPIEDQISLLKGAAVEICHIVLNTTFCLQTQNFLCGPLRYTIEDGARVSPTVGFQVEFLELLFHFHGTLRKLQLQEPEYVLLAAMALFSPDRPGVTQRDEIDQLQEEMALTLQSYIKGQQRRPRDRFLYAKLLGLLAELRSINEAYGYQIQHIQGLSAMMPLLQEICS
Sequence of Luciferin 4-monooxygenase (Photinus pyralis) (P08659 whole entry, looked up): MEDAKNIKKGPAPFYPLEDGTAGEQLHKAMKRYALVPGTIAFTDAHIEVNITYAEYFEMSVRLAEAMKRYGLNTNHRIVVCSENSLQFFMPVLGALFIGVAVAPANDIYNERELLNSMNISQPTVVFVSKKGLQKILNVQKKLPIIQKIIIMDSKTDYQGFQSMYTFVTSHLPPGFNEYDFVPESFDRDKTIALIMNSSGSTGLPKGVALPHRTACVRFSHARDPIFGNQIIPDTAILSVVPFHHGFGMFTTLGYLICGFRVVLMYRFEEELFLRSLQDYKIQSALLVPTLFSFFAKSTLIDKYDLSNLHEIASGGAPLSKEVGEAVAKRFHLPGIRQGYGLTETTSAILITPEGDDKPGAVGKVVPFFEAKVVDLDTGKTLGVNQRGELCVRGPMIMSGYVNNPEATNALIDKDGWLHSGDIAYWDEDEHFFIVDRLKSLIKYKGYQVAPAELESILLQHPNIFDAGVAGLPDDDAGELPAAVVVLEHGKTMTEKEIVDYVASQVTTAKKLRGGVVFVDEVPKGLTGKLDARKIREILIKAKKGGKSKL

N[C@H](C(=O)O)c1ccc(O)cc1
inactive: Potency [1] | Potency [2] | activity change, negative = cytotoxicity [3] 1.22% [at 19 µM] | Potency [4] | viability change, negative = cytotoxic [5] -0.517% [at 19 µM] | activity change, negative = inhibition [6] -0.257% [at 23.6 µM] | viability change, negative = cytotoxic [7] -1.44% [at 19 µM] | activity change, negative = cytotoxicity [8] 4.98% [at 19 µM] | activity, negative = inhibition [9] -5.61% [at 19 µM] | activation [10] -0.259% [at 19 µM] | viability change, negative = cytotoxic [11] -4.51% [at 19 µM] | activity, negative = inhibition [12] 1.15% [at 19 µM] | activation [13] 0.319% [at 19 µM] | Potency [14]

Cc1nc2c([nH]1)c(=O)n(C)c(=O)n2Cc1ccco1
inactive: Potency [2] | outcome [3] | Potency [15] | Potency [4] | outcome [16] | outcome [17] | Potency [5] | Potency [6] | Potency [7] | Potency [8] | Potency [9] | Potency [10] | Potency [11]

Cn1cc(S(C)=O)c(=O)c2ccc(F)cc21 (configuration not stated)
inactive: Potency [1] | Potency [2] | outcome [3] | Potency [4] | Potency [5] | Potency [7] | Potency [8] | Potency [9] | Potency [10] | Potency [11] | Potency [12] | outcome [13] | Potency [14]

CCO[Si](CCC1CCC2OC2C1)(OCC)OCC (configuration not stated)
inactive: Potency [1] | Potency [2] | outcome [3] | Potency [4] | Potency [5] | Potency [6] | Potency [7] | Potency [8] | Potency [9] | Potency [10] | Potency [11] | Potency [12] | outcome [13] | Potency [14]

FC(F)OC(Cl)C(F)(F)F (configuration not stated)
inactive: Potency [2] | outcome [3] | Potency [15] | Potency [4] | Potency [5] | Potency [6] | Potency [7] | Potency [8] | Potency [9] | Potency [10] | Potency [11] | Potency [12] | outcome [13]

Cn1c(N)c(N=O)c(=O)n(C)c1=O
inactive: Potency [1] | Potency [2] | outcome [3] | Potency [4] | Potency [5] | Potency [7] | Potency [8] | Potency [9] | Potency [10] | Potency [11] | Potency [12] | outcome [13] | Potency [14]

CCCN1CCCC[C@H]1C(=O)Nc1c(C)cccc1C
inactive: Potency [1] | Potency [2] | outcome [3] | Potency [4] | Potency [5] | Potency [6] | Potency [7] | Potency [8] | Potency [9] | Potency [10] | Potency [11] | Potency [12] | outcome [13] | Potency [14]

CC(C)(O)C#CC(C)(C)O
inactive: Potency [1] | Potency [2] | outcome [3] | Potency [4] | Potency [5] | Potency [6] | Potency [7] | Potency [8] | Potency [9] | Potency [10] | Potency [11] | Potency [12] | outcome [13] | Potency [14]

COc1nc(N)nc2c1ncn2[C@@H]1O[C@H](CO)[C@@H](O)[C@@H]1O
inactive: Potency [1] | Potency [2] | outcome [3] | Potency [4] | Potency [5] | Potency [6] | Potency [7] | Potency [8] | Potency [9] | Potency [10] | Potency [11] | Potency [12] | outcome [13] | Potency [14]

Source: PubChem BioAssay (Tox21)
